# Measurements as given in ChEMBL document CHEMBL3988442, “University of Dundee, Small-Polar-MMV Screening Library” (2021).
# Hit rate of the full screen: of about 67,000 compounds, about 300 (0.45%) showed an effect of 50% or more. For the sample, strong results were picked, then their nearest neighbours and some compounds at random.
# Biological target: Polyketide synthase Pks13 (Mycobacterium tuberculosis (strain ATCC 25618 / H37Rv)) (UniProt I6X8D2)
# Assay: Mycobacterium tuberculosis Polyketide synthase 13 Thioesterase (PKS13)
# Type: functional
# Set-up: scale not given: in the data most compounds retested in dose-response had high values
# Details: 30 µM
# Polyketide synthase Pks13 (Mycobacterium tuberculosis (strain ATCC 25618 / H37Rv)), sequence (I6X8D2 whole entry): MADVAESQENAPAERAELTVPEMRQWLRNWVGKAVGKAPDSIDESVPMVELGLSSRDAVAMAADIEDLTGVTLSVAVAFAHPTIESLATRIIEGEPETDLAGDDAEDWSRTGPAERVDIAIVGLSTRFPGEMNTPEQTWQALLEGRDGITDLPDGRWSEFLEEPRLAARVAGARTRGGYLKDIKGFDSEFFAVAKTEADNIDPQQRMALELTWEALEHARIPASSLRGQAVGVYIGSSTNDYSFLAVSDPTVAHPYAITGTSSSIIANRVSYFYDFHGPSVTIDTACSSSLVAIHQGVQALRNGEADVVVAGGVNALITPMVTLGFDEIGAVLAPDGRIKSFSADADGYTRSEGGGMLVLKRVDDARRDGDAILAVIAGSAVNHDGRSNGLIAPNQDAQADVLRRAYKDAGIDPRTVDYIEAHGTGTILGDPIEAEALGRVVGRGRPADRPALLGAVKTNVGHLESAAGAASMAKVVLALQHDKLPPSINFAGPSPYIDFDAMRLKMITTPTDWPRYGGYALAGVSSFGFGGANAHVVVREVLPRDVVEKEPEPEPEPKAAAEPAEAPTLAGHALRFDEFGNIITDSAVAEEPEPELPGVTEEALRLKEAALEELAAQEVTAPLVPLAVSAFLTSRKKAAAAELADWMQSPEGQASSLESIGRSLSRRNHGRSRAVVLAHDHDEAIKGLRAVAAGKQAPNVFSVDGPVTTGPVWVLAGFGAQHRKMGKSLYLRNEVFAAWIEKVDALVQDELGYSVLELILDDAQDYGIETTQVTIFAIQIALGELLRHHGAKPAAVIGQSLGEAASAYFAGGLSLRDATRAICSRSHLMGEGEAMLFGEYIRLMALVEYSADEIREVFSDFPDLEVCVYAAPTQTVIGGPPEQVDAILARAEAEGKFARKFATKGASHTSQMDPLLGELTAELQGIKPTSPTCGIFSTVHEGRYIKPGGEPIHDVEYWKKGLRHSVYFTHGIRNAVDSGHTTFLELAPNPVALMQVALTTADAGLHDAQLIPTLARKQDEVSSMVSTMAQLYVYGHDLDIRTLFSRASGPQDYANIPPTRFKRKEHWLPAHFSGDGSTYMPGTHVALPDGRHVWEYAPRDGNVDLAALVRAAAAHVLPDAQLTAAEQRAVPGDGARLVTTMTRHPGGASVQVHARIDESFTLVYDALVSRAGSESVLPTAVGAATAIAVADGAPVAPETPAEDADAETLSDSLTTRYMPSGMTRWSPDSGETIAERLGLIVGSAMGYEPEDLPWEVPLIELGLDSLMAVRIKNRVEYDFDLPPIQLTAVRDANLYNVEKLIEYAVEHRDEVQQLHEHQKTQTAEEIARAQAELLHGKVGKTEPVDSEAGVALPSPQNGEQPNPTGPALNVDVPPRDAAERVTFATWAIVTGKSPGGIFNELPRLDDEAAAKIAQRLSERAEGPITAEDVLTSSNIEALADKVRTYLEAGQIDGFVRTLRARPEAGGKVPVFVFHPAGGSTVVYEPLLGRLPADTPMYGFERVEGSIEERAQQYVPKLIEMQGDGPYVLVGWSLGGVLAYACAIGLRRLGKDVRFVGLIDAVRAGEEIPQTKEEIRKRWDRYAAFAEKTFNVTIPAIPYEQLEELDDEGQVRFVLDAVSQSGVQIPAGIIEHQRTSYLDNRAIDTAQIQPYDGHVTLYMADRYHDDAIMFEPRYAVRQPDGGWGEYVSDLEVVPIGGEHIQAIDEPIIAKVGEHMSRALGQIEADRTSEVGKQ
row,SMILES,Percent Effect [%]
1,CS(=O)(=O)N[C@@H]1CN(Cc2ccccc2)C[C@@H]2CCCO[C@@H]21,-27.1
2,COc1cccc(-c2cc(NCC(=O)O)nc3[nH]ccc23)n1,58.3
3,CCNc1ncc(-c2cc(-c3ccn(C)c3)nc(N)c2C#N)cn1,5.42
4,Cc1nc(CN(C)C(=O)NC(C)c2ccc3c(c2)OCCO3)cs1 (centres undefined),58
5,COCc1noc(-c2ccc(N(C)Cc3ncccc3C)nc2)n1,5.81
6,CN(C)C(=O)CN1C[C@@H]2CC[C@H](C1)N(C(=O)Cc1ccccc1Cl)C2,-15.3
7,Cc1cccc(CN2C[C@@H]3OCCN(c4cnccn4)[C@@H]3C2)n1,-4.22
8,O=C(c1ccccc1F)N1CC[C@@H]2CN(c3ncccn3)CCO[C@@H]2C1,12
9,COCCN1CCCC2(CCN(c3nccnc3N(C)C)C2)C1=O (centres undefined),60.4
10,O=C(CC1CC1)N1C[C@H]2CN(CC3CC3)C(=O)[C@H]2C1,-22.1
11,O=C(c1cnco1)N1C[C@@H]2CC[C@H](Oc3ccccc3F)[C@@H]2C1,6.58
12,Cc1noc(C)c1CN1CC[C@@H]2O[C@@H](COCC3CC3)CC[C@@H]21,-31.2
13,CCC1=N[C@@]2(CC[C@@H]3CN(S(=O)(=O)CC)C[C@@H]32)C(=O)N1CCOC,-31.3
14,Cc1cnn(CC2CN(Cc3nnc(C4CC4)o3)CCO2)c1 (centres undefined),-7.17
15,CCc1n[nH]c(C2CN(C(=O)c3nc(C)n4ccccc34)CCO2)n1 (centres undefined),83
16,CC(C)NC(=O)c1cc2c(nc1N(C)C)CCN(S(=O)(=O)C1CC1)CC2,33.7
17,CCCSCC(=O)N1C[C@H]2CC[C@@H]1CN(c1ncccn1)C2,-17
18,CC1(c2[nH]ncc2C(N)=O)CCN(c2ncccn2)CC1,-9.79
19,Cc1cccc(CN2C[C@H]3C[C@H](C(=O)NCc4cccnc4)[C@@H](C2)O3)c1,2.63
20,Cn1cc(N2C(=O)CC[C@@H]3[C@H]2CCN3Cc2cccc(C#N)c2)cn1,-11.3
21,CCNC(=O)CCC(=O)N1CCC(Oc2cc(C)ccc2C)CC1,-5.09
22,COCCN1C(=O)[C@]2(CC[C@@H]3CN(Cc4ccccc4F)C[C@@H]32)N=C1C,-17.4
23,O=C(NC1CC1)[C@@H]1CCO[C@@H]2CCN(C3CCOCC3)C[C@H]21,-9.37
24,Cc1n[nH]c(C)c1CCC(=O)NCC1(O)CCN(c2ccccn2)C1 (centres undefined),61.1
25,CCc1nc(C)c(C(=O)N2C[C@H]3CC[C@@H]2CN(S(=O)(=O)N(C)C)C3)s1,-18.5
26,CCn1cc(-c2cc(-c3ccn(C)c3)nc(N)c2C#N)cc1C#N,58.3
27,CS(=O)(=O)NC[C@]12COC[C@H]1CN(C(=O)c1ccncn1)C2,-5.6

row,SMILES,Percent Effect [%]
1,Cc1csc2ncc(-c3ccnc(N4CCN(C)CC4)n3)c(=O)n12,-27.4
2,COc1ccccc1N1CCC(CNS(=O)(=O)c2cccc(C#N)c2)C1 (centres undefined),50.9
3,CS(=O)(=O)NCc1cc(-c2cc(F)cc(F)c2)nc(N2CCCC2)n1,22.1
4,COCC(=O)N1CCC(c2cc(C(F)(F)F)n3ccnc3n2)CC1,61.5
5,Cn1cc(CN2CC[C@@H]3[C@@H]2CCN3Cc2ccc3c(c2)OCO3)cn1,-41.2
6,Cc1ccc2[nH]c(CO[C@H]3CN(C(=O)C4CC4)C[C@H]3F)nc2c1,17.3
7,Cc1cc(C)n(-c2nc(C(=O)NCCN3CCC(C)CC3)cs2)n1,51.2
8,CC(=O)N1CCCC1c1cccc(Cc2ccccc2F)n1 (centres undefined),-41.9
9,CCc1nnc(Nc2cccc(C3CCN(C(=O)CO)CC3)n2)s1,4.46
10,C[C@H]1C[C@@H]2CCN(C(=O)c3cccn3C)C[C@H]2O1,-23.4
11,O=c1[nH]c(N2CCCCC2)nc2nccc(-c3ccc4c(c3)OCO4)c12,-6.64
12,O=C(C1CC1)N1C[C@H]2CNC[C@@]2(C(=O)NCCCc2ccccc2)C1,-27.1
13,COCC(=O)NC[C@H]1CC[C@H](c2nnc(-c3cccnc3)o2)CC1,5.07
14,CO[C@@H]1CCN(c2ncc(F)cn2)[C@@H]2CN(CC3CC3)C[C@@H]21,-32.1
15,COc1cccc(CN2CCC3(CCN(c4ncc(F)cn4)CC3)C2)c1,14.4
16,Cc1n[nH]c(C)c1CNc1ccc(-c2nc(C3CC3)no2)cn1,3.88
17,CCc1nnc(Nc2cccc(C3CCN(C(C)=O)CC3)n2)s1,86.9
18,CCC(CNC(=O)CNC(C)=O)Oc1cccc(F)c1 (centres undefined),-7.54
19,CCc1ccccc1CN1CCN(Cc2ncc[nH]2)[C@H]2CS(=O)(=O)C[C@H]21,-16.6
20,COc1ccccc1-c1nc(C(=O)N(C)C)n2ccncc12,11.7
21,CCOCCOCc1cccc(CNc2cncc(-n3cccn3)n2)c1,53.8
22,CC(C)(C)C(=O)N1CCCN(c2ncnc3nc(N)ccc23)CC1,18.3
23,NC(=O)C1CCN(C(=O)NCc2ccc3c(c2)OCCO3)CC1,-21.9
24,O=c1[nH]c(NCCO)nc2c1C1(CCCC1)Cc1ccccc1-2,12.1
25,Cc1cc(C)n(-c2cncc(NCCNS(C)(=O)=O)n2)n1,59.2
26,COc1cccc(-c2noc(-c3ccc(NCCCO)nc3)n2)c1OC,40.8
27,Cc1noc([C@H]2COC[C@H]3CN(C(=O)Cc4ccsc4)C[C@H]32)n1,-1.57
